# Calls of active or inactive are those of the source.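 Rule for the calls, unless noted: active = fluorescence slope higher than the sample average by over 3 SD (cut at about -0.22 in these data, passing the limit was not always enough); inactive = the rest.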
# Key:
# [1] = inhibitors of TNFa-induced NFkB p65 translocation, primary screen, imaging, HUVEC, MLSMR starter and 10KST1 sets (AID 438;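 active = inhibition above 20% together with a positive visual image hit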;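 note: compound added about 3h40 before a 20 min TNFalpha stimulation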;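 for inhibition: signal is the nuclear over cytoplasmic p65 intensity ratio per well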); conditions: HUVEC TNFa-induced p65 nuclear translocation; cell count: measured here: nuclei count (cytotoxicity indicator), at 2.08 µM; inhibition: at 2 µM, stronger effect = higher value, 0% TNFa-plus-vehicle, 100% no-TNFa wells
# [2] = reduction of polyQ htt aggregates in cells – imaging, exon1htt(103Q)mCFP cells, high-content imaging, primary screen (AID 483;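 active = visual image review flags a hit and inhibition of aggregation exceeds 20%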;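 note: compound exposure lasted 3 days before fixation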;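 for nuclei count: percent of the per-plate median nuclei count of sample wells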); conditions: exon1htt(103Q)mCFP cell line, aggregate imaging, at 2 µM; inhibition of aggregation: stronger effect = higher value; nuclei count: measured here: cell count, toxicity
# [3] = endothelial E-selectin expression blockers – imaging, HUVEC, immunofluorescence, MLSMR starter and 10KST1 sets, primary screen (AID 487;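 active = visually confirmed hit in the image check and inhibition above 20%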;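 for inhibition: signal is fraction of cell area covered by stained E-selectin grains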;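 for nuclei count: 100% = median nuclei count of all wells on the same plate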); conditions: HUVEC TNFalpha-induced E-selectin immunofluorescence imaging, at 2 µM; inhibition: stronger effect = higher value; nuclei count: measured here: cell number, toxicity
# [4] = biological target: Voltage-gated potassium channel subunit beta-2 (Rattus norvegicus) (UniProt P62483); experiment: inhibitors of rat Kvbeta2 reductase activity – biochemical, NADPH fluorescence, primary screen (AID 622); conditions: recombinant KvBeta, 4-cyanobenzaldehyde reduction, at 10 µM, stronger effect = higher value;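 note: slope of raw intensity against log time taken from 70 to 1610 s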
# [5] = biological target: Voltage-gated potassium channel subunit beta-2 (Rattus norvegicus) (UniProt P62483); experiment: enhancers of rat Kvbeta2 NADPH turnover – biochemical, NADPH fluorescence, primary screen (AID 623;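 active = NADPH fluorescence slope more negative than the mean of all samples by about 3 SD, 99.7% confidence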;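 note: fluorescence intensity change per second fitted from 20 to 320 s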); conditions: Recombinant KvBeta, NADPH fluorescence decrease slope, 10 min; at 10 µM; stronger effect = lower value
# [6] = biological target: Alpha-2C adrenergic receptor (Homo sapiens) (UniProt P18825); experiment: compounds altering alpha2C-coupled GIRK flux – cell-based, HEK293 alpha2C/GIRK1/2, thallium flux, primary screen (AID 624;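 active = fluorescence slope after compound addition differing from the mean of all screened samples at 99.7% confidence, in either direction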;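 note: slope of fluorescence ratio to pre-addition baseline per second over 15 to 24 s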); conditions: thallium flux BTC fluorescence, at 10 µM, actives lie on both sides
# [7] = blockers of RIG-like receptor reporter activation – cell-based, Sendai virus stimulus, luciferase, 10K MLSCN set, TLR/RLR signaling modifier project, primary screen (AID 602276;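 active = inhibition at or above 50% at 10 µM; inactive = inhibition below 50%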;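 note: firefly luciferase from ISG56 promoter only with Renilla not read in this screen; 0% = Sendai virus plus DMSO and 100% = medium plus DMSO without virus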); conditions: HEK293 RL24 IRF3 luciferase reporter, at 10 µM, stronger effect = higher value
# [8] = TLR3 IRF3 reporter activation blockers – cell-based, poly I:C stimulus, luciferase, 10K MLSCN set, primary screen (AID 602277;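 active = inhibition of the reporter signal at or above 50%; inactive = inhibition below 50%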); conditions: HEK293-TLR3 RL24 IRF3 luciferase reporter, at 10 µM, stronger effect = higher value
# Chain of Alpha-2C adrenergic receptor (Homo sapiens) (P18825 whole entry, looked up): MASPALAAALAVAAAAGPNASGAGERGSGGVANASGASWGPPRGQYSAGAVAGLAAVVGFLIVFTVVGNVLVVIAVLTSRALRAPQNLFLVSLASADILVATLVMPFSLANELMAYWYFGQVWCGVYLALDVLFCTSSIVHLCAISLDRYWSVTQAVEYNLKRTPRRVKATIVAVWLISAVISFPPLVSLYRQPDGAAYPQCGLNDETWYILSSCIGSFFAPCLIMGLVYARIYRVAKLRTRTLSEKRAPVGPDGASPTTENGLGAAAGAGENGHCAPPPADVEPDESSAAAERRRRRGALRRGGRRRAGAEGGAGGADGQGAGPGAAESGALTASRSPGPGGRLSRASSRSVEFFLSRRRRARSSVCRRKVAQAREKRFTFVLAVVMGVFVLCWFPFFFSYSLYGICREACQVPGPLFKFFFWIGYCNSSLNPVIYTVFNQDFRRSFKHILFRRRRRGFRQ
# Chain of Voltage-gated potassium channel subunit beta-2 (Rattus norvegicus) (P62483 whole entry, looked up): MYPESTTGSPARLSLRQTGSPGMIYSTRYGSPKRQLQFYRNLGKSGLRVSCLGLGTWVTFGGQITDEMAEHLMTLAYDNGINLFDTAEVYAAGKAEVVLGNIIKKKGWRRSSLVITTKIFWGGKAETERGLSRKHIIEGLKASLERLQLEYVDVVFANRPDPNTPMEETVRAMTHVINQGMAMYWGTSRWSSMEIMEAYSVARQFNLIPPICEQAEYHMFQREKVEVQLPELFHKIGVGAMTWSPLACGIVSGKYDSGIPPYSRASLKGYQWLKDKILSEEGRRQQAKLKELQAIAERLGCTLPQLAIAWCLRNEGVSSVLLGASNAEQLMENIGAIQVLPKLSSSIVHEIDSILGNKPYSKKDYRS
SMILES,cell count [1],inhibition [1],inhibition of aggregation [2],nuclei count [2],inhibition [3],nuclei count [3],fluorescence slope [4],NADPH fluorescence slope [5],slope [6],inhibition [7],inhibition [8]
COC(=O)c1ccc(C2C(C#N)=C(N)Oc3cc(C)n(C)c(=O)c32)cc1 (stereo not drawn),551,-11.1% (inactive),0.4% (inactive),111%,-1.7% (inactive),111%,-0.499 (inactive),-4.1e-05 (inactive),0.00425 (inactive),9.77% (inactive),6% (inactive)
CCC(C(=O)Nc1ccccc1C(=O)N1CCCC1)N1C(=O)c2ccccc2C1=O (stereo not drawn),623,16.8% (inactive),-16.8% (inactive),109%,-112% (inactive),112%,-0.356 (inactive),9.2e-06 (inactive),0.0034 (inactive),4.49% (inactive),15.4% (inactive)
COc1ccc(N(CC(=O)Nc2ccc3c(c2)OCCO3)S(=O)(=O)c2cccnc2)cc1,515,-3.3% (inactive),13.1% (inactive),117%,-36.8% (inactive),122%,-0.608 (inactive),-7e-05 (inactive),0.00783 (inactive),-5.76% (inactive),17.1% (inactive)
COc1ccccc1C(=O)Nc1ccc(N2CCN(Cc3ccccc3)CC2)cc1,690,12% (inactive),23.2% (inactive),95.9%,19.4% (inactive),97%,-0.611 (inactive),-1.3e-06 (inactive),0.00369 (inactive),9.6% (inactive),-11% (inactive)
CCc1nccn1S(=O)(=O)c1ccc(C)c(C)c1,603,-11.5% (inactive),7% (inactive),94%,-33% (inactive),117%,-0.618 (inactive),-5.2e-05 (inactive),0.00545 (inactive),7.1% (inactive),12.9% (inactive)
COc1cccc(N(C(=O)c2ccco2)C(C(=O)NC2CCCC2)c2ccc(N(C)C)cc2)c1 (stereo not drawn),582,-1.6% (inactive),-38.4% (inactive),98.6%,5.4% (inactive),77.9%,-0.44 (inactive),-0.000142 (inactive),0.00648 (inactive),6.61% (inactive),15.9% (inactive)
CCOc1ccc(OCC)c(NC(=O)CN2CCN(C(=O)c3ccco3)CC2)c1,554,-19.4% (inactive),-12.3% (inactive),122%,-77.5% (inactive),102%,-0.546 (inactive),1.9e-05 (inactive),0.00515 (inactive),-15.6% (inactive),-16.4% (inactive)
CC1(C)CC(=O)C(C=NCc2ccc3c(c2)OCO3)=C(O)C1,665,-29.5% (inactive),2.3% (inactive),104%,-10.4% (inactive),93.7%,-0.459 (inactive),3.1e-05 (inactive),0.00553 (inactive),13.9% (inactive),19.8% (inactive)
COc1cccc(CN=CC2=C(O)CC(C)(C)CC2=O)c1OC,326,-18.3% (inactive),-1.8% (inactive),99.6%,-1.5% (inactive),111%,-0.468 (inactive),9.7e-05 (inactive),0.00629 (inactive),1.64% (inactive),3.58% (inactive)
CC1Cc2ccccc2N1Cc1cc(=O)n2ccsc2n1 (stereo not drawn),453,-5.7% (inactive),-2.2% (inactive),96.8%,-157% (inactive),121%,-0.581 (inactive),-2e-05 (inactive),0.00674 (inactive),1.61% (inactive),20.7% (inactive)
O=C1OC(N2CCN(c3ccccn3)CC2)c2ccccc21 (stereo not drawn),697,9.1% (inactive),-14.4% (inactive),104%,34.3% (inactive),88.3%,-0.633 (inactive),-3.6e-05 (inactive),0.00362 (inactive),19.9% (inactive),12% (inactive)
CC(=O)c1cccc(NC(=O)NCc2ccccn2)c1,655,-6.1% (inactive),-1.1% (inactive),132%,-41.1% (inactive),119%,-0.424 (inactive),-4.2e-05 (inactive),0.00223 (inactive),-8.72% (inactive),-125% (inactive)
Cc1ccc(C2c3c(oc4ccccc4c3=O)C(=O)N2c2nnc(C(C)C)s2)o1 (stereo not drawn),622,-13.1% (inactive),-21.4% (inactive),90.4%,-37.8% (inactive),102%,-0.436 (inactive),-5.6e-05 (inactive),0.00484 (inactive),9.17% (inactive),19.7% (inactive)
COc1ccc(/C=N/n2cnnc2SCc2ccc(OC)cc2)cc1,378,3.1% (inactive),1.4% (inactive),96.9%,-27.7% (inactive),108%,-0.348 (inactive),-4.9e-05 (inactive),0.00577 (inactive),6.24% (inactive),0.256% (inactive)
COc1ccc(S(=O)(=O)N2CCCC2C(=O)Nc2ccc(O)cc2)cc1 (stereo not drawn),601,7.1% (inactive),-21.9% (inactive),110%,-23.4% (inactive),111%,-0.535 (inactive),-2e-05 (inactive),0.00566 (inactive),1.14% (inactive),12.2% (inactive)
CC(=O)Nc1ccc(S(=O)(=O)N2CCN(c3cc(C)nc4ccccc34)CC2)cc1,730,-9.1% (inactive),35.3% (inactive),123%,-87.3% (inactive),120%,-0.31 (inactive),-7.9e-05 (inactive),0.00466 (inactive),5.87% (inactive),13.2% (inactive)
Cc1ccc(N(C(=O)c2ccncc2)C2C=CS(=O)(=O)C2)cc1 (stereo not drawn),816,-4% (inactive),-5.8% (inactive),114%,-56.8% (inactive),117%,-0.612 (inactive),-2.8e-05 (inactive),0.00723 (inactive),-4.78% (inactive),24.5% (inactive)
Cc1nnc(Nc2ccccn2)c2ccccc12,657,7.2% (inactive),8.1% (inactive),104%,-61.4% (inactive),109%,-0.465 (inactive),-4.2e-05 (inactive),0.00477 (inactive),8.64% (inactive),13.2% (inactive)
CC(C)(C)n1nnnc1C(c1cccs1)N1CCN(Cc2ccccc2)CC1 (stereo not drawn),482,-5.1% (inactive),0% (inactive),100%,-163% (inactive),230%,-0.606 (inactive),-6.2e-06 (inactive),0.00586 (inactive),15.9% (inactive),17.6% (inactive)
COC(=O)C1=CN(C)C=C(C(=O)OC)C1c1ccc(O)c(OC)c1,281,18.4% (inactive),-27.8% (inactive),23.5%,7.6% (inactive),103%,-0.39 (inactive),-4.6e-05 (inactive),0.00249 (inactive),11.2% (inactive),23.8% (inactive)
COC(=O)c1cc2ccsc2n1CC(=O)N(C)c1ccccc1,623,-15.1% (inactive),-8.1% (inactive),117%,-29.3% (inactive),92.2%,-0.261 (inactive),4.1e-06 (inactive),0.00481 (inactive),13.3% (inactive),22.7% (inactive)
COCCCNC(=O)CC1Oc2ccccc2NC1=O (stereo not drawn),762,0% (inactive),13.4% (inactive),87.3%,-48.7% (inactive),112%,-0.54 (inactive),-5.2e-05 (inactive),0.00685 (inactive),14.8% (inactive),33.9% (inactive)
O=C(OCCN=C1NS(=O)(=O)c2ccccc21)C1CC(=O)N(c2ccc(Cl)cc2)C1 (stereo not drawn),354,2.7% (inactive),-0.2% (inactive),118%,-44.7% (inactive),107%,-0.448 (inactive),2.4e-05 (inactive),0.00337 (inactive),6.2% (inactive),23.6% (inactive)
C#CCSc1nnc(-c2ccccc2)c(=O)[nH]1,903,-8.2% (inactive),0.6% (inactive),127%,-57.3% (inactive),109%,-0.505 (inactive),-4.9e-05 (inactive),0.00603 (inactive),-0.0999% (inactive),-4.88% (inactive)
CCCS(=O)(=O)C(=C1Nc2ccccc2N1)S(=O)(=O)CCC,543,-7% (inactive),-18.7% (inactive),119%,0.5% (inactive),75.9%,-0.63 (inactive),-4.3e-05 (inactive),0.00495 (inactive),12.1% (inactive),15.8% (inactive)
CCOc1ccc(NC2c3ccccc3C(=O)N2Cc2ccco2)cc1 (stereo not drawn),695,-6.7% (inactive),6.4% (inactive),47.6%,-23.8% (inactive),91.8%,-0.6 (inactive),1.5e-05 (inactive),0.00369 (inactive),-13.3% (inactive),-22.8% (inactive)
Cn1c(=O)c2c(nc(CN3CCN(c4ccccc4F)CC3)n2CCN2CCOCC2)n(C)c1=O,317,-6.9% (inactive),13.3% (inactive),114%,-26.9% (inactive),107%,-0.288 (inactive),-2.7e-05 (inactive),0.00647 (inactive),17.6% (inactive),17.1% (inactive)
COc1ccc(CNC(=O)C(c2ccco2)N(Cc2cccs2)C(=O)Cc2cccs2)cc1 (stereo not drawn),658,9.5% (inactive),-14.3% (inactive),107%,-44.5% (inactive),105%,-0.6 (inactive),-8.4e-06 (inactive),0.00565 (inactive),13.1% (inactive),28.3% (inactive)
